Assay results from PubChem BioAssay AID449762 (Southern Research Specialized Biocontainment Screening …, 2010).
Screen size: about 330,000 compounds; about 1,900 (0.58%) were called active. About 4% were inconclusive and are not listed. No stated cut-off is given here; in the data, inconclusive means inhibition above about 70% without an active follow-up result; inactive means below that. Only a sample is shown. Entries with a potency or affinity are not part of this list.

test: M. tuberculosis growth inhibition, HTS (AID 449762);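 further: bacterial growth assessed after seven days of incubation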; conditions: M. tuberculosis H37Rv growth inhibition, 7H9 media; at 25 µM; active compounds read high

Compound	inhibition
CC(=O)Nc1ccc(NC(=O)CCCSc2nc3ccccc3s2)cc1	0.37% (inactive)
COCC(C)n1c(-c2ccc3c(c2)NC(=O)CO3)csc1=Nc1ccc(OC(F)F)cc1 (stereo unspecified)	5.17% (inactive)
COCCN=c1scc(-c2ccc3c(c2)NC(=O)CO3)n1/N=C(\C)c1ccc(O)cc1	6.92% (inactive)
CC(=O)N1CCN(S(=O)(=O)c2cccc(C(=O)NC3CCCC3)c2)CC1	-8.08% (inactive)
O=C(Nc1ccccc1C1CC1)c1cccs1	-3.36% (inactive)
CCc1cccc2c(C(=O)CN3C(=O)NC4(CCCCCC4)C3=O)c[nH]c12	-3.22% (inactive)
CN(Cc1cn(C)nc1-c1ccc(Oc2ccccc2)cc1)CC1COCCO1 (stereo unspecified)	8.39% (inactive)
O=C(CN1C(=O)/C(=C/c2ccccc2F)Sc2ccccc21)NCc1cccnc1	14.8% (inactive)
O=C(NCc1cccnc1)c1ccc(Cl)c(Cl)c1	3.71% (inactive)
CC(C)CCNC(=O)Cc1csc(-c2ccccc2)n1	-12% (inactive)
COc1ccc(CC(NC(C)=O)C(=O)NC2CCN(c3c4c(nc5ncnn35)CCC4)CC2)cc1 (stereo unspecified)	-5.34% (inactive)
Cc1ccc(OCC(=O)NC(C)c2ccc(Cl)c(Cl)c2)c([N+](=O)[O-])n1 (stereo unspecified)	-3.43% (inactive)
CC(=O)NC(C)c1ccc(Cl)c(Cl)c1 (stereo unspecified)	7.59% (inactive)
CCOC(=O)Cc1csc(NS(=O)(=O)Cc2ccccc2)n1	-4.69% (inactive)
Cc1ccc2cccc(OCC(=O)NCCC3=CCCCC3)c2n1	37.1% (inactive)
Cc1ccc(C(=O)N/C(=C\c2cccs2)C(=O)N2CCN(C)CC2)cc1C	0.74% (inactive)
CN1C(=O)[C@H]2[C@@H](/C=C/c3ccccc3)N3C(=O)CN(Cc4ccccn4)C(=O)[C@@]3(Cc3ccccc3)[C@H]2C1=O	-6.69% (inactive)
COc1ccc(-c2nc(C3CCCCC3)c3cc(OC)ccc3n2)cc1	8.29% (inactive)
COc1ccc2nc(C3CCCCC3)nc(C3CCCCC3)c2c1	0.84% (inactive)
O=C(NCCC1=CCCCC1)C1CCN(S(=O)(=O)c2ccccc2C(F)(F)F)CC1	-3.46% (inactive)
COCCOc1cc(NC(=O)c2ccccc2)c(Cl)cc1Cl	15% (inactive)
CC(=O)c1cnc2c(-c3ccc(Cl)cc3)cnn2c1C	-5.22% (inactive)
Nc1c(-c2ccc(Cl)cc2)cnc2c(-c3ccccc3)cnn12	-2.52% (inactive)
COc1ccccc1NC(=O)CSc1nc2ccccc2c(=O)n1C	0.03% (inactive)

Compound	inhibition
COc1ccc(-c2nn(-c3ccccc3)cc2CNC(=O)c2cccc([N+](=O)[O-])c2)cc1	8.99% (inactive)
c1cncc(-c2ccc3ncnc(NCc4cccs4)c3c2)c1	0.82% (inactive)
CCOC(=O)N1CCN(CCC(=O)Nc2ccc(OC(F)(F)F)cc2)CC1	18.8% (inactive)
Cc1cc2cc(CNC(=S)NC3CCCCC3)ccc2[nH]1	4.14% (inactive)
Cc1ccc(CNC(=O)NC2CCCCC2)cc1	-3.64% (inactive)
Cc1ccc(N2C(=O)N(CC(=O)Nc3ccc(C)cc3Cl)C(=O)C2C)cc1 (stereo unspecified)	-3.9% (inactive)
Cc1ccc2cccc(N)c2n1	1.54% (inactive)
Cc1ccc2c(C)ccc(O)c2n1	-1.61% (inactive)
COc1ccc(CC(=O)N2CCC3(CC2)NCCc2[nH]cnc23)cc1	2.98% (inactive)
COc1ccccc1N1CCN(C2CCCN(C(=O)c3cccc(-c4ccco4)c3)C2)CC1 (stereo unspecified)	2.87% (inactive)
O=C(c1ccoc1)N1CCCC(N2CCN(c3ccc(F)cc3)CC2)C1 (stereo unspecified)	-11.5% (inactive)
CCOc1ccc(C2OC(=O)Cc3cc(OC)c(OC)cc32)cc1 (stereo unspecified)	-2.13% (inactive)
Cc1cccc(N2CCN(S(=O)(=O)c3cn(C)cn3)CC2)c1C	-3.87% (inactive)
Nc1cc(Cl)ccc1Oc1ccc(Cl)cc1	4.14% (inactive)
Nc1cc(Cl)ccc1Oc1ccccc1	-2.47% (inactive)
CN(CC(=O)Nc1ccc(F)c(F)c1F)c1ncnc2sccc12	1.29% (inactive)
O=C(CNC(=O)c1cnccn1)Nc1ccc(F)c(F)c1F	-5.9% (inactive)
COCCN(C(=O)/C=C/c1ccccc1)c1c(N)n(Cc2ccccc2)c(=O)[nH]c1=O	-1.36% (inactive)
O=C(O)c1ccc(N/N=C/C2=C(N3CCOCC3)C(=C\c3ccccc3)/CC2)cc1	0.66% (inactive)
O=CC1=C(N2CCOCC2)/C(=C\c2ccccc2)CC1	-3.36% (inactive)
O=C(NNC1CC(=O)N(c2ccc(Br)cc2)C1=O)c1cccnc1 (stereo unspecified)	1.55% (inactive)
O=C(Cc1ccccc1)NNC1CC(=O)N(c2ccc(Br)cc2)C1=O (stereo unspecified)	0.86% (inactive)
Cc1nn(C(C)C(=O)NCCCN(Cc2ccccc2)C(C)C)c(=O)c2c1sc1ccccc12 (stereo unspecified)	-3.36% (inactive)
C=CCC1c2cccc(C(=O)O)c2C(=O)N1c1cccc(C)c1 (stereo unspecified)	0.68% (inactive)

Compound	inhibition
Cc1cccc(Nc2nc(-c3ccc(O)cc3O)cs2)n1	6.03% (inactive)
CCOC(=O)C1CCN(c2ncnc3c2cnn3-c2ccc(Cl)cc2)CC1	5.45% (inactive)
COc1ccc(-n2ncc3c(N4CCC(C(N)=O)CC4)ncnc32)cc1	2.74% (inactive)
O=C(c1cnn(Cc2ccccc2)c1)N1CCN(S(=O)(=O)/C=C/c2ccccc2)CC1	6.35% (inactive)
COC(=O)c1c(NC(=O)CN2CCOCC2)sc2c1CCC(C)C2 (stereo unspecified)	3.32% (inactive)
COCC(=O)Nc1sc2c(c1C(=O)OC)CCC(C)C2 (stereo unspecified)	9.87% (inactive)
COCC(=O)Nc1cccc(-c2ccc3nncn3n2)c1	0.62% (inactive)
CCCCCc1ccc(-c2cn(CC3CCCCC3)nn2)cc1	5.3% (inactive)
CCn1cc(C(=O)NC(=S)Nc2ccccc2Br)cn1	-4.11% (inactive)
CCn1c(C)c(C)c2cc(C(=O)NC3CCCCCC3)ccc21	0.46% (inactive)
CCn1c(C)nc2cc(C(=O)NNC(=O)Nc3cccc(Cl)c3)ccc21	2.59% (inactive)
COc1ccc(-c2cc(C(=O)N/N=C/c3cccnc3)c3ccccc3n2)cc1	-8.58% (inactive)
CC(C)=CC(=O)N1CC[C@@H](N2CCN(c3ccccc3F)CC2)[C@H](O)C1	-5.32% (inactive)
COc1ccc(/C=N/Nc2nc(C)cc(-c3ccccc3)n2)c(OC)c1	7.29% (inactive)
COc1ccccc1/C=N/Nc1cc(C)nc2ccc(C)cc12	-11.1% (inactive)
CC(C)Oc1cccc(OCCN2C(=O)c3ccccc3C2=O)c1	7.3% (inactive)
NC(=S)NNc1ccnc2cc(Cl)ccc12	41.1% (inactive)
NC(=S)NNC(=O)Nc1ccc(Cl)c(Cl)c1	-11.5% (inactive)
CCOc1ccccc1N1CCN(CC(O)COCc2cccs2)CC1 (stereo unspecified)	7% (inactive)
C=CCn1c(CCCOc2ccc(Cl)cc2Cl)nnc1SCC(=O)Nc1nccs1	-6.64% (inactive)
O=C(/C=C/c1cccs1)N1CCN(Cc2ccc3c(c2)OCO3)CC1	49.9% (inactive)
O=C(O)/C=C/C(=O)N1CCN(Cc2ccc3c(c2)OCO3)CC1	-4.14% (inactive)
C=CCn1c(SCC(=O)N(CC)CC)nc(O)cc1=O	1.96% (inactive)
COc1cccc(/C=N/NC(=O)CNC(=O)/C=C\c2ccccc2)c1O	0.24% (inactive)

Compound	inhibition
O=C(Nc1ccccc1Cl)c1ccc(Cl)cc1Cl	64.5% (inactive)
O=C(O)CCCCCN1C(=O)CSC1=S	-1.88% (inactive)
O=C(O)CN1C(=O)CSC1=S	3.79% (inactive)
O=C(CN1CCN(Cc2ccccc2F)C1=O)NCC1CCCO1 (stereo unspecified)	1.03% (inactive)
O=C(CCc1c[nH]c2ccccc12)OCC(=O)N1CCN(S(=O)(=O)c2ccccc2)CC1	43.2% (inactive)
Cc1ccc(S(=O)(=O)N2CCN(C(=O)CCc3c[nH]c4ccccc34)CC2)cc1	-4.25% (inactive)
COc1cc(CNC(C)c2ccccc2)c(Br)cc1OCC(N)=O (stereo unspecified)	-3.38% (inactive)
c1ccc(-c2cn3c(n2)SCC3)cc1	-1.11% (inactive)
Oc1ccc(-c2cn3c(n2)SCC3)cc1	-2.38% (inactive)
COc1ccc(NC(=O)c2cc(-c3ccc(C)cc3)on2)cc1OC	-6.33% (inactive)
COc1cc2c(cc1OC)C(C1C(=O)CCCC1=O)N(C(=O)CCl)CC2 (stereo unspecified)	2.64% (inactive)
COc1cc2c(cc1OC)C(c1cc(Br)ccc1O)N(C(C)=O)CC2 (stereo unspecified)	-0.81% (inactive)
Cc1ccc(S(=O)(=O)N2[C@@H](c3ccc(Br)cc3)C(C(=O)O)=CC[C@H]2c2ccc3c(c2)OCO3)cc1	3.53% (inactive)
CCOC(=O)c1cnc(SC2CC(=O)N(c3ccccc3)C2=O)nc1N (stereo unspecified)	-5.11% (inactive)
CCOC(=O)c1cnc(SC2CC(=O)N(c3ccc(C)cc3)C2=O)nc1N (stereo unspecified)	-12.6% (inactive)
CC(C)(C)OC(=O)C[C@H]1C/C=C\C[C@H](CC(=O)NCCO)C(=O)N2CCC[C@@H]2COC1=O	2.79% (inactive)
CSc1ccc(CN2CCC(CO)(Cc3ccc(Cl)cc3)CC2)cc1	2.5% (inactive)
CNC(=O)NC(=O)COC(=O)CCc1nc(=O)c2ccccc2n1C	2.07% (inactive)
Cn1nnnc1Sc1ncnc2scc(-c3ccccc3)c12	15.1% (inactive)
Cn1nnnc1Sc1ncnc2scc(-c3cccc4ccccc34)c12	61.1% (inactive)
COc1cc(C(=O)Nc2cccc(-n3cnnn3)c2)cc(OC)c1OC	-9.02% (inactive)
Cc1ccc(-c2nn(-c3ccccc3)cc2C=C2C(=O)CC(C)(C)CC2=O)cc1	28.4% (inactive)
CC1(C)CC(=O)C(=Cc2cn(-c3ccccc3)nc2-c2ccccc2)C(=O)C1	14.4% (inactive)
CC1C=CCC2C(=O)N(c3cccc(C(=O)NCc4ccccc4)c3)C(=O)C12 (stereo unspecified)	0.47% (inactive)
